Conditions in all cases: mRNA level, 48 h; actives raise or lower the signal
Read-out in assay [1]: Lipoprotein lipase (LPL), LPL (gene 4023)
Nature of the assay: LTEA_HepaRG_LPL: Life Technologies and Expression Analysis (LTEA) Assay for Lipoprotein lipase (LPL) using HepaRG (AID 2283515). An outline of the steps:
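Differentiated HepaRG cells, plated 48 h, then exposed 48 h in serum-free induction medium to 8 concentrations (top 100 uM, half-log steps) in 0.5% DMSO, duplicate. LPL mRNA measured by qRT-PCR, normalized to ACTB, GAPDH and POLR2A.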

Read-out in assay [2]: MicroRNA 122 (MIR122), gene 406906
Nature of the assay: LTEA_HepaRG_MIR122: Life Technologies and Expression Analysis (LTEA) Assay for MicroRNA 122 (MIR122) using HepaRG (AID 2283516). Further: the transcript read is the microRNA miR-122. An outline of the steps: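 HepaRG plated 48 h, switched to serum-free induction medium, then treated in duplicate for 48 h (100 uM top, half-log steps, 0.5% DMSO vehicle). RNA isolated, qRT-PCR performed, concentration-response fitted both directions relative to DMSO.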

Read-out in assay [3]: Paternally Expressed 10 (PEG10), PEG10 (gene 23089)
Briefly: LTEA_HepaRG_PEG10: Life Technologies and Expression Analysis (LTEA) Assay for Paternally Expressed 10 (PEG10) using HepaRG (AID 2283520). An outline of the steps: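 HepaRG, 48 h post-plating → serum-free induction medium → 48 h chemical exposure (duplicate, 8-pt, max 100 uM, half-log, 0.5% DMSO) → lysis in RLT → TaqMan qRT-PCR for PEG10, ACTB/GAPDH/POLR2A normalisation.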

Read-out in assay [4]: Protein phosphatase 2A (PPP2R4), PTPA (gene 5524)
Nature of the assay: LTEA_HepaRG_PPP2R4: Life Technologies and Expression Analysis (LTEA) Assay for Protein phosphatase 2A (PPP2R4) using HepaRG (AID 2283522). An outline of the steps:
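Readout is PPP2R4 transcript level by microfluidic qRT-PCR after 48 h chemical treatment of human HepaRG liver cells. Concentrations spanned 100 uM downward in half-log steps; gain or loss of signal was fitted relative to DMSO.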

Read-out in assay [5]: Phosphatase and tensin (PTEN), PTEN (gene 5728)
Nature of the assay: LTEA_HepaRG_PTEN: Life Technologies and Expression Analysis (LTEA) Assay for Phosphatase and tensin (PTEN) using HepaRG (AID 2283523). The gist of the method: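 HepaRG cells, 48 h after plating, exposed in duplicate for 48 h in serum-free induction medium to 8 half-log concentrations up to 100 uM (0.5% DMSO). PTEN mRNA by qRT-PCR, normalized to ACTB, GAPDH, POLR2A; bidirectional fit versus DMSO.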

Read-out in assay [6]: solute carrier (SLC22A1), SLC22A1 (gene 6580)
Briefly: LTEA_HepaRG_SLC22A1: Life Technologies and Expression Analysis (LTEA) Assay for solute carrier (SLC22A1) using HepaRG (AID 2283524). The gist of the method:
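Differentiated human HepaRG cells in serum-free induction medium, exposed 48 h in duplicate to 8-point half-log series from 100 µM top in 0.5% DMSO. SLC22A1 mRNA by TaqMan qRT-PCR normalized to ACTB, GAPDH, POLR2A; bidirectional fit versus DMSO.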

Read-out in assay [7]: NAD(P)H dehydrogenase [quinone] 1 (NQO1), NQO1 (gene 1728)
Nature of the assay: LTEA_HepaRG_NQO1: Life Technologies and Expression Analysis (LTEA) Assay for NAD(P)H dehydrogenase [quinone] 1 (NQO1) using HepaRG (AID 2283526). An outline of the steps:
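HepaRG, 48 h post-plating → serum-free induction medium → test chemical 48 h (duplicate, 100 uM top, half-log x8, 0.5% DMSO) → RNA isolation → qRT-PCR, ACTB/GAPDH/POLR2A normalization; bidirectional curve fit vs DMSO baseline.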

Read-out in assay [8]: Nuclear factor erythroid 2-related factor 2 (Homo sapiens) (UniProt Q16236)
Nature of the assay: LTEA_HepaRG_NFE2L2: Life Technologies and Expression Analysis (LTEA) Assay for Nuclear factor erythroid 2-related factor 2 (NFE2L2) Transcription Factor using HepaRG (AID 2283527).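 On outcome: TaqMan qRT-PCR transcript level normalised to ACTB GAPDH and POLR2A housekeeping genes.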 An outline of the steps: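 Differentiated human HepaRG cells, serum-free induction medium, exposed 48 h in duplicate to eight half-log concentrations up to 100 uM in 0.5% DMSO. NFE2L2 mRNA by Fluidigm TaqMan qRT-PCR, normalised to ACTB, GAPDH, POLR2A; bidirectional change versus DMSO.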

Read-out in assay [9]: succinate dehydrogenase complex iron sulfur subunit B (SDHB), SDHB (gene 6390)
Briefly: LTEA_HepaRG_SDHB: Life Technologies and Expression Analysis (LTEA) Assay for succinate dehydrogenase complex iron sulfur subunit B (SDHB) using HepaRG (AID 2283528). An outline of the steps: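 Readout is SDHB transcript level by qRT-PCR, normalised to three housekeeping genes and fitted bidirectionally against 0.5% DMSO vehicle. Human HepaRG cells were treated for 48 h at up to 100 uM.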

Read-out in assay [10]: solute carrier (SLCO1B1), SLCO1B1 (gene 10599)
Nature of the assay: LTEA_HepaRG_SLCO1B1: Life Technologies and Expression Analysis (LTEA) Assay for solute carrier (SLCO1B1) using HepaRG (AID 2283530). The gist of the method: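 Gain or loss of SLCO1B1 mRNA is fitted against the 0.5% DMSO vehicle in human HepaRG liver cells treated 48 h at up to 100 uM in half-log steps. Expression comes from qRT-PCR normalized to endogenous controls.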

Read-out in assay [11]: sulfotransferase 2A1 (SULT2A1), SULT2A1 (gene 6822)
Nature of the assay: LTEA_HepaRG_SULT2A1: Life Technologies and Expression Analysis (LTEA) Assay for sulfotransferase 2A1 (SULT2A1) using HepaRG (AID 2283531). An outline of the steps:
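Cells were plated and cultured 48 h, switched to serum-free induction medium, then dosed in duplicate for 48 h (8 concentrations, max 100 uM). RNA was isolated and SULT2A1 expression measured by qRT-PCR; gain or loss of signal fitted relative to DMSO.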

Read-out in assay [12]: Transforming Growth Factor (TGFB1), TGFB1 (gene 7040)
Briefly: LTEA_HepaRG_TGFB1: Life Technologies and Expression Analysis (LTEA) Assay for Transforming Growth Factor (TGFB1) Transporter using HepaRG (AID 2283533). An outline of the steps:
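Expression change of TGFB1 in human HepaRG cells is measured after a 48 h chemical exposure, up to 100 uM in 0.5% DMSO vehicle. Curves are fitted in both directions relative to the DMSO baseline.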

Read-out in assay [13]: TIMP1, TIMP1 (gene 7076)
Nature of the assay: LTEA_HepaRG_TIMP1: Life Technologies and Expression Analysis (LTEA) Assay for TIMP1 using HepaRG (AID 2283534).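 On outcome: TaqMan qRT-PCR signal normalized to ACTB GAPDH and POLR2A housekeeping genes.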 The gist of the method:
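We dosed human liver HepaRG cultures for 48 hours with up to 100 uM test chemical and measured TIMP1 expression by qRT-PCR. Activity in either direction is fitted relative to the 0.5% DMSO vehicle.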

Read-out in assay [14]: MYC, MYC (gene 4609)
Nature of the assay: LTEA_HepaRG_MYC: Life Technologies and Expression Analysis (LTEA) Assay for MYC using HepaRG (AID 2283518). The gist of the method:
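Cells are thawed, plated and cultured 48 h, then treated for 48 h with test chemicals (eight half-log concentrations from 100 uM, 0.5% DMSO vehicle). RNA is isolated and MYC expression quantified by qRT-PCR against three housekeeping genes.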

Read-out in assay [15]: Nuclear factor NF-kappa-B p105 subunit (Homo sapiens) (UniProt P19838)
Nature of the assay: LTEA_HepaRG_NFKB1: Life Technologies and Expression Analysis (LTEA) Assay for Nuclear Factor Kappa B Subunit 1 (NFKB1) using HepaRG (AID 2283521).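 Further: TaqMan qRT-PCR transcript normalised to ACTB GAPDH and POLR2A housekeeping genes.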 An outline of the steps:
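HepaRG, 48 h exposure; 8-pt half-log series from 100 uM in 0.5% DMSO; duplicates. Readout: NFKB1 mRNA by qRT-PCR (Fluidigm arrays), housekeeping-normalized. Gain/loss fit vs DMSO baseline.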

Read-out in assay [16]: Pyruvate Dehydrogenase Kinase 4 (PDK4), PDK4 (gene 5166)
Briefly: LTEA_HepaRG_PDK4: Life Technologies and Expression Analysis (LTEA) Assay for Pyruvate Dehydrogenase Kinase 4 (PDK4) using HepaRG (AID 2283525). The gist of the method: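 HepaRG cells plated 48 h, then switched to serum-free induction medium and exposed in duplicate for 48 h to 8 half-log concentrations from 100 uM in 0.5% DMSO. PDK4 mRNA measured by qRT-PCR, normalized to ACTB, GAPDH and POLR2A; bidirectional fit versus DMSO.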

Read-out in assay [17]: Transforming Growth Factor (TGFA), TGFA (gene 7039)
Briefly: LTEA_HepaRG_TGFA: Life Technologies and Expression Analysis (LTEA) Assay for Transforming Growth Factor (TGFA) using HepaRG (AID 2283532). An outline of the steps:
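Differentiated HepaRG cells exposed 48 hours in serum-free induction medium, 0.5% DMSO vehicle, 8-point half-log series from 100 uM, in duplicate. TGFA mRNA by TaqMan qRT-PCR, normalised to ACTB, GAPDH, POLR2A; bidirectional fit versus DMSO.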

Read-out in assay [18]: matrix metalloproteinase-3 (MMP3), MMP3 (gene 4314)
Briefly: LTEA_HepaRG_MMP3: Life Technologies and Expression Analysis (LTEA) Assay for matrix metalloproteinase-3 (MMP3) using HepaRG (AID 2283519). An outline of the steps:
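HepaRG cells (~100,000/well) in serum-free induction medium were dosed in duplicate for 48 h with an 8-point half-log series from 100 uM, 0.5% DMSO. MMP3 mRNA was quantified by Fluidigm TaqMan qRT-PCR, normalized to three housekeeping genes.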

Read-out in assay [19]: Signal transducer and activator of transcription 3 (Homo sapiens) (UniProt P40763)
Briefly: LTEA_HepaRG_STAT3: Life Technologies and Expression Analysis (LTEA) Assay for Signal transducer and activator of transcription (STAT3) using HepaRG (AID 2283529). The gist of the method: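 Differentiated HepaRG cells, serum-free induction medium, dosed 48 h in duplicate, 8 half-log concentrations from 100 uM in 0.5% DMSO. STAT3 mRNA by qRT-PCR, normalised to ACTB, GAPDH, POLR2A; bidirectional fit versus DMSO.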

Structures are written as SMILES. Activity calls are given as the source filed them. How the source made its calls: active means hit-call score of the fitted dose curve at least 0.9, where 1 is the maximum; inactive means score below 0.9.

Nuclear factor erythroid 2-related factor 2 (Homo sapiens), sequence (Q16236 whole entry, looked up): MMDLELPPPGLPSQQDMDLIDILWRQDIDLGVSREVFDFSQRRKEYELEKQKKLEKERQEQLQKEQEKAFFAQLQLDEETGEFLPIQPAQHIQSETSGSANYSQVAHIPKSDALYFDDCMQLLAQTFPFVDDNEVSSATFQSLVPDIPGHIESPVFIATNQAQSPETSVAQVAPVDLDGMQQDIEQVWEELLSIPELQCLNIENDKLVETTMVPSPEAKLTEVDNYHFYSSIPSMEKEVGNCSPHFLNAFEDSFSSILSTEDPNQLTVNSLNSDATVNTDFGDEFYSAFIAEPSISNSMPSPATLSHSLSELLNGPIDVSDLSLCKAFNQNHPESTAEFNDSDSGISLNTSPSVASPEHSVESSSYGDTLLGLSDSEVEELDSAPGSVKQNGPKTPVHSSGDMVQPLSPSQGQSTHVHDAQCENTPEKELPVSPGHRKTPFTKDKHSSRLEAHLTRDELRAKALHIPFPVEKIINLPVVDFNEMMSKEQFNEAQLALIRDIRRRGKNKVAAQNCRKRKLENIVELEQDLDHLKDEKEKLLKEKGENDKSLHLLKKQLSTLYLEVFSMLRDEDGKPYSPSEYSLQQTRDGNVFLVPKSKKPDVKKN
Nuclear factor NF-kappa-B p105 subunit (Homo sapiens), sequence (P19838 whole entry, looked up): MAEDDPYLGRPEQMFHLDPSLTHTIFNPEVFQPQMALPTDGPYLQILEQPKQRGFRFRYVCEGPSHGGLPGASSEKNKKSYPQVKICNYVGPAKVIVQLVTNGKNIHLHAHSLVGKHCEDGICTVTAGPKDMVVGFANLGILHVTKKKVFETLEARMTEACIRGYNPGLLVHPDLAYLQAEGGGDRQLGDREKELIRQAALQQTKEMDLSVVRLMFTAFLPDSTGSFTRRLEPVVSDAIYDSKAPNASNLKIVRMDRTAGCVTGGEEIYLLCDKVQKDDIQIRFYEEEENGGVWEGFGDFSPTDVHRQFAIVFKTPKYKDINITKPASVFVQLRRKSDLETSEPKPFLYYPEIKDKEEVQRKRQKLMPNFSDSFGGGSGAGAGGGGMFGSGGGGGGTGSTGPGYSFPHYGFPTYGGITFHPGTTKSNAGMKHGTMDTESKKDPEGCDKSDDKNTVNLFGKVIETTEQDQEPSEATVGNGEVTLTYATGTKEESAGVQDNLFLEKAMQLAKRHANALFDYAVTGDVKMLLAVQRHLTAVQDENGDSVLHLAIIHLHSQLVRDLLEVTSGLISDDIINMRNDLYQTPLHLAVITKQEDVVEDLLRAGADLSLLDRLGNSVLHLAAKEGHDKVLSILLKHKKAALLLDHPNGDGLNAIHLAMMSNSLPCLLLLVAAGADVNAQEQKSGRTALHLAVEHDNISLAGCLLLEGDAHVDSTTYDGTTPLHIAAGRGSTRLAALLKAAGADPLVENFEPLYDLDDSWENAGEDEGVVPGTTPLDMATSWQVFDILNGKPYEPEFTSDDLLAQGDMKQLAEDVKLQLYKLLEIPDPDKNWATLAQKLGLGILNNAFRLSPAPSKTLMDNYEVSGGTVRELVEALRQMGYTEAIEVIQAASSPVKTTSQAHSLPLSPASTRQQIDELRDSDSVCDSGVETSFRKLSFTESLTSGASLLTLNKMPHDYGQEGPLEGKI
Signal transducer and activator of transcription 3 (Homo sapiens), sequence (P40763 whole entry, looked up): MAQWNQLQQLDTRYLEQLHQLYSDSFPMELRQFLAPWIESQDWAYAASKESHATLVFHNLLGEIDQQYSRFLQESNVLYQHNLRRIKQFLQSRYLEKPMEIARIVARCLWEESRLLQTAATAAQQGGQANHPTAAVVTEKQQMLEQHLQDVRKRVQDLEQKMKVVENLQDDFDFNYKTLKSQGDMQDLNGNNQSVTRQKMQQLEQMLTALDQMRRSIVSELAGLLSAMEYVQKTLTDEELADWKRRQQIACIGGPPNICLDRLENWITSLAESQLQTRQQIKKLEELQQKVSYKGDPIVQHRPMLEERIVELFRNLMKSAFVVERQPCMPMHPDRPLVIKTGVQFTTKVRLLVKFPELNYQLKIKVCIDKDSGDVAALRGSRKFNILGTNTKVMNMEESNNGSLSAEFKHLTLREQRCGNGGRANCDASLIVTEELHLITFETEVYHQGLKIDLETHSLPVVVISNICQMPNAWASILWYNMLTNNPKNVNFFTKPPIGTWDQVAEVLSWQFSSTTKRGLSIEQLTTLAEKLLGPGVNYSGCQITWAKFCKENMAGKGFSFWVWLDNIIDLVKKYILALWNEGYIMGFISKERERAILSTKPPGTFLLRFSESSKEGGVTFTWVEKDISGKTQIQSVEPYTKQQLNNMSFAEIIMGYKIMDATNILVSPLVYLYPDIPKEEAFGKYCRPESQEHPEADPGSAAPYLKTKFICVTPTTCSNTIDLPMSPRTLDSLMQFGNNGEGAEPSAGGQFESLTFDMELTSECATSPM

The AC50 is the concentration giving half of the maximal activity seen. Regarding `COc1cc(C(=O)NC2CCN(C)CC2)ccc1Nc1ncc2c(n1)N(C1CCCC1)CC(F)(F)C(=O)N2C`, the AC50 in [1] was 14 µM (active); in assay [4], 11.9 µM (active); in [5], 12 µM (active); in assay [6], 5.56 µM (active); in assay [8], 25.4 µM (active); in [9], 12.7 µM (active). In addition, the AC50 in assay [10] is 7.47 µM (active); in assay [11], 11.6 µM (active); in assay [12] it was 3.64 µM (active); in [13], 11.9 µM (active). Also, the outcome in assay [2], in [3] and in assay [7] was inactive.

Regarding `O=C1c2ccccc2C(=O)N1CCc1noc(-c2ccc(CN3CCCCCC3)s2)n1`, the AC50 was 20.7 µM (active) in assay [1] and 42.2 µM (active) in [3]. For the same compound, the compound was called inactive in assay [2], in [14], in assay [15], in assay [4], in assay [6] and in [16]. Moreover, the result in assay [7], in [8], in assay [9], in assay [10], in assay [11] and in assay [17] was inactive. Besides, the call in assay [12] and in assay [13] was inactive.

For the compound `Cc1ccc(C(C)C)cc1`, the result in [1], in assay [2], in assay [14], in assay [18], in [3] and in [4] was inactive. Further, the result in assay [6], in [16], in assay [7], in [8], in assay [9] and in [10] was inactive. In addition, the result in assay [11], in assay [17], in assay [12] and in assay [13] was inactive.

As for `O=c1ccc2ccccc2o1`, the compound was called inactive in assay [1], in assay [2], in assay [18], in assay [3], in assay [15] and in assay [4]. For the same compound, the compound was called inactive in assay [5], in assay [6], in [16], in [7], in [8] and in [9]. In addition, the call in [19], in assay [10], in [11], in assay [12] and in [13] was inactive.
